Drawing on PubChem BioAssay AID588726 (The Scripps Research Institute Molecular Screening Center, 2011), this text covers inhibition for 96 compounds.

Structures are written as SMILES. Hit rate of the full screen: of about 360,000 compounds, about 8,200 (2.3%) were called active. Cut-off read from the data, not from the text of the source: active = inhibition above about 27%; inactive = the rest. The sample as a whole holds a higher share of actives than the screen did.

In this test the target is Fructose-bisphosphate aldolase (Mycobacterium tuberculosis (strain ATCC 25618 / H37Rv)) (UniProt P9WQA3). Nature of the test: M. tuberculosis aldolase activity blockers – biochemical, fluorescence, strain H37Rv, primary screen (AID 588726).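 Note: 0% = vehicle and 100% = reference inhibitor.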 As to conditions: purified M. tuberculosis FBA, fluorescence read-out, at 1 µM, stronger effect = higher value.
Sequence of Fructose-bisphosphate aldolase (Mycobacterium tuberculosis (strain ATCC 25618 / H37Rv)) (P9WQA3 whole entry, looked up): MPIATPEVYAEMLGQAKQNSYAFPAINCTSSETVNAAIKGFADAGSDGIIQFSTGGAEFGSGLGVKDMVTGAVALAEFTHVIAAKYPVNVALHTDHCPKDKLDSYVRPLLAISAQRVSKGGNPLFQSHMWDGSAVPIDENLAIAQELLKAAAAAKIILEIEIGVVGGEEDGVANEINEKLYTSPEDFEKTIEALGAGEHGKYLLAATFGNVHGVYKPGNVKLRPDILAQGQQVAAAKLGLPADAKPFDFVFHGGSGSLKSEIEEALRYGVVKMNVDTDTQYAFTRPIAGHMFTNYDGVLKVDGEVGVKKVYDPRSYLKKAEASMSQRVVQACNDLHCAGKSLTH
For orientation: inhibition means the drop in the measured response relative to a control, in per cent. `OC(COCCC12CC3CC(CC(C3)C1)C2)CN1CCCCC1` (stereo unspecified): the inhibition is -2.2% (inactive).

With `Cn1nccc1NS(=O)(=O)c1ccc(F)cc1`, the inhibition was -0.97% (inactive).

For the compound `CCCCOC(=O)Nc1sc2nc(C)cc(C)c2c1-n1cccc1`, the inhibition was 5.62% (inactive).

Consider `O=C(NCCc1ccccn1)c1cc(-c2ccc(Cl)cc2)nc2ccccc12`, for which the inhibition was -0.88% (inactive).

For `O=[N+]([O-])c1ccc2c(c1)C(N1CCOCC1)/C(=C/C1(O)CCCCC1)O2` (stereo unspecified), the inhibition is -4.67% (inactive).

`CCCCn1c(-c2cccc(C)c2)nc2cc3[nH]c(=O)c(C(C)C)nc3cc21`: the inhibition is 87.6% (active).

For `Cc1ccc(C2CC(c3cccc(NS(C)(=O)=O)c3)=NN2S(C)(=O)=O)cc1` (stereo unspecified), the inhibition was -2.56% (inactive).

For the compound `CCCCC(NS(=O)(=O)c1ccc(C)cc1)C(=O)Oc1ccc2c3c(c(=O)oc2c1)CCC3` (stereo unspecified), the inhibition was 61.7% (active).

Take `COc1ccc2oc(=O)c(C(=O)NCc3ccccn3)cc2c1`: the inhibition was 82.7% (active).

As to `N=c1ccn(CC(=O)NC(N)=O)c2ccccc12`, the inhibition is 0% (inactive).

Regarding `CCOCCc1c(O)nc(SCC(=O)NCc2ccco2)[nH]c1=O`, the inhibition was 2.42% (inactive).

In the case of `CCOC(=O)C1CCN(Cc2c(C(=O)N3CCOCC3)nc3c(C)cccn23)CC1`, the inhibition was 8.49% (inactive).

With `CCCc1cc(=O)n2[nH]c(C)c(-c3ccc(Cl)cc3)c2n1`, the inhibition is 27.5% (active).

With `O=C1C2N=NN(CC(=O)N3N=C(c4cccc5ccccc45)CC3c3ccccc3)C2C(=O)N1c1ccccc1` (stereo unspecified), the inhibition was 11.2% (inactive).

As to `Cc1cc(N=Nc2ccc3ccccc3c2)ccc1O`, the inhibition is -3.13% (inactive).

With `COc1ccc(N2CCN(C(=O)COc3ccc4c(C)cc(=O)oc4c3)CC2)cc1`, the inhibition was 14.8% (inactive).

With `CC1(C)O[C@@H]2[C@H](O1)[C@@H](CO)O[C@H]2n1c(N2CCCCC2)nc2c(N)ncnc21`, the inhibition is 0.56% (inactive).

As for `Cc1ccc2c(CN3CCN(S(=O)(=O)c4ccccc4C(F)(F)F)CC3)cc(=O)oc2c1`, the inhibition is 2.71% (inactive).

Turning to `Cc1cccc(C(=O)C(O)(c2ccccc2)C2CCCCC2=O)c1` (stereo unspecified), the inhibition was 3.06% (inactive).

On to `CCN(CC(=O)Nc1c(F)cccc1F)C(=O)c1ccc(-c2ccc(C(C)=O)cc2)o1`, for which the inhibition was 142% (active).

For the compound `O=C(CSc1nnc(-c2ccco2)o1)NCC(=O)c1ccccc1`, the inhibition is -1.17% (inactive).

With `CCCS(=O)(=O)N1CCN(C(=O)c2cccs2)CC1`, the inhibition is 3.16% (inactive).

For the compound `CC1COC2C(O1)N(S(C)(=O)=O)CCN2S(C)(=O)=O` (stereo unspecified), the inhibition is -0.44% (inactive).

Consider `Cc1nc(=O)c(-c2ccccc2)c(C)n1-c1ccc(Br)cc1`, for which the inhibition was 2.14% (inactive).

As to `O=C(CN(C(=O)c1csnn1)c1cccc(Cl)c1)NC1CCCC1`, the inhibition is 2.14% (inactive).

In the case of `CC1(C)Cc2c(C#N)c(SCc3nc4ccccc4[nH]3)nc(N3CCOCC3)c2CO1`, the inhibition is 29.3% (active).

Consider `Cc1ccccc1N1C(=O)C(Oc2ccc(Cl)cc2)C1CNCC1CCCO1` (stereo unspecified), for which the inhibition is -3.19% (inactive).

For the compound `COC(=O)Cc1nc2c(N)nc(N)nc2[nH]c1=O`, the inhibition was 159% (active).

On to `Cc1ccc(S(=O)(=O)n2oc(=O)c(C3CCCCC3)c2N)cc1`, for which the inhibition is -0.6% (inactive).

Take `COc1ccc2[nH]c3c(c2c1)CCN[C@H]3C`: the inhibition was 0.12% (inactive).

As to `Oc1ccccc1C1=NN(c2ccccc2)C(c2ccccc2)C1` (stereo unspecified), the inhibition is 72.4% (active).

As to `CCCCN=C(N)/C(C(=O)OCC)=C(\O)c1ccc(OC)cc1`, the inhibition is -0.66% (inactive).

As for `Nn1c(Cc2cccc3ccccc23)nnc1SCC(=O)N1CC(=O)Nc2ccccc21`, the inhibition is 1.67% (inactive).

For `CC(=O)c1cccc(-n2nnnc2SCC(=O)NNC(=O)C2CCCCC2)c1`, the inhibition was 3.69% (inactive).

As for `Cc1ccc(C(=O)NNC(=O)OC(C)(C)C)c(Cl)c1`, the inhibition is -0.17% (inactive).

Turning to `CN(CCOc1ccccc1)C(=O)c1cc(-c2ccco2)nc2ccccc12`, the inhibition was 29.6% (active).

In the case of `CC(C)(C)C(=O)CSc1nc2ccccc2o1`, the inhibition is 2.23% (inactive).

As for `Cc1cc(C)c(NC(=S)N2CCCC2C(=O)O)c(C)c1` (stereo unspecified), the inhibition is 0.88% (inactive).

With `Cc1ccc(-c2nc3ccccc3[nH]c2=O)cc1`, the inhibition was 76.5% (active).

With `CCc1nn(CC(=O)N2CCN(CC)CC2)c(=O)c2cccn12`, the inhibition was 2.42% (inactive).

`COc1ccc(C)cc1NC(=O)c1cc(-c2ccccc2)nc2c1cnn2C(C)C`: the inhibition is 1.87% (inactive).

For `CC[C@@H](C)[C@H](NC(=O)CCc1c(C)c2cc3c4c(oc3c(C)c2oc1=O)CCCC4)C(=O)O`, the inhibition was 27.5% (active).

For the compound `CC1CCCCC1NC(=O)CN1CCC(O)(c2ccc3c(c2)OCO3)CC1` (stereo unspecified), the inhibition was -4.2% (inactive).

As for `Cc1cc(Cl)c2oc(C(=O)N(C)C(C)c3ccccn3)c(C)c2c1` (stereo unspecified), the inhibition is 5.49% (inactive).

Regarding `Cc1cccc(C)c1NC(=O)c1ccc(CN2CCc3ccccc3C2)cc1`, the inhibition is 1.47% (inactive).

On to `C=CCN1CN(S(=O)(=O)c2ccc(OC)cc2)c2nc3ccccc3nc21`, for which the inhibition was 6.64% (inactive).

In the case of `CC(C)n1c(NCc2c[nH]c3ccccc23)nc2ccccc21`, the inhibition was 1.92% (inactive).

Consider `COC(=O)c1ccccc1NC(=O)CN(Cc1ccccc1)S(C)(=O)=O`, for which the inhibition is 5.21% (inactive).

Turning to `O=C(COc1ccccc1Cl)Nn1cnnc1`, the inhibition was 0.49% (inactive).

As to `CN1CCN(Cc2ccc(OC(F)(F)F)cc2)CC1`, the inhibition was -3.02% (inactive).

Regarding `Cc1ccc2c(cnn2C(=O)CCC(=O)NC2CCCC2)c1`, the inhibition is 2.86% (inactive).

In the case of `CN(C(=O)CSc1nnc(-c2c[nH]c3ccccc23)o1)C1CCS(=O)(=O)C1` (stereo unspecified), the inhibition was 0.37% (inactive).

For the compound `Cc1ccc(NC(=O)CN2CCc3ccccc3C2)cc1C`, the inhibition is 0.22% (inactive).

In the case of `O=C(NCCN1CCOCC1)c1ccc2c(c1)N(Cc1ccc(Cl)cc1)CCS2`, the inhibition is 32.2% (active).

For `CCOc1ccc(-c2nc(C)sc2CC(=O)O)cc1`, the inhibition was 5.29% (inactive).

On to `CCOC(=O)CN(C(=O)COc1nc(C)cc(C)c1C#N)c1ccc(Cl)cc1`, for which the inhibition is 0.17% (inactive).

Regarding `C=CC[C@@H](CC(=O)N[C@@H](CO)Cc1ccccc1)C(=O)N[C@H](COC(=O)[C@H](CC=C)CC(=O)OC(C)(C)C)Cc1ccccc1`, the inhibition was 3.8% (inactive).

For the compound `Cc1coc2c1c(C)cc1oc(=O)c(CC(=O)NCC(=O)N[C@H](C(=O)O)C(C)C)c(C)c12`, the inhibition was 105% (active).

In the case of `CN(CCC1CCOCC1)C(=O)CC1C(=O)NCCN1Cc1cccc(F)c1` (stereo unspecified), the inhibition is 5.7% (inactive).

For `CN1C(=O)c2ccc(NC(=O)C3CCCCC3)cc2C1=O`, the inhibition is 33.2% (active).

With `CCN1CCCC1Cn1cnc2c([nH]c3cc(OC)ccc32)c1=O` (stereo unspecified), the inhibition was 1.27% (inactive).

As for `CC(=O)C1=C(C)NC(C)=C(C(C)=O)C1c1cn(-c2ccccc2)nc1-c1cccs1`, the inhibition was 0.45% (inactive).

`CCC1C(=O)c2ccccc2N(C)C1=O` (stereo unspecified): the inhibition is 34.5% (active).

In the case of `COc1cc(-c2nnc(NC(=O)CS(=O)(=O)c3ccc(Cl)cc3)o2)cc(OC)c1OC`, the inhibition is -1.58% (inactive).

Turning to `CC/C(C)=N/Nc1nc2sc3c(c2c(=O)[nH]1)CC(C)(C)OC3`, the inhibition was 21.5% (inactive).

`CN1CCC2(CC1)NC(=O)NC2=O`: the inhibition was 0.25% (inactive).

With `O=C(NCCc1ccccc1)c1ccc2c(c1)N(Cc1ccccc1)CCS2`, the inhibition was 43.6% (active).

Regarding `O=C(OCC(=O)N(CCc1ccccc1)Cc1ccccc1)c1ccccc1[N+](=O)[O-]`, the inhibition was -2.21% (inactive).

For `COc1ccc(C(=O)Nc2ccc(C(=O)NCC3CCCO3)cc2)c(OC)c1OC` (stereo unspecified), the inhibition is -1.55% (inactive).

With `O=C(c1ccc(Cl)cc1)N1N=C(c2ccccn2)CC1(O)C(F)(F)F` (stereo unspecified), the inhibition is 4.39% (inactive).

Turning to `Cc1cc(C)cc(NC(=O)CSCc2cnn(-c3ccccc3)c2-n2cccc2)c1`, the inhibition is -1.78% (inactive).

Regarding `CCc1ccccc1N1C(=O)C2C3CC(=O)C(c4ccccc43)C2C1=O` (stereo unspecified), the inhibition is 1.36% (inactive).

Regarding `CCCN1CCN(C(=O)Cn2ncc3ccccc32)CC1`, the inhibition was 2.25% (inactive).

Consider `COc1ccccc1NC(=O)COC(=O)CNC(=O)C1CCCCC1`, for which the inhibition is 2.67% (inactive).

On to `CCOC(=O)c1c(-c2ccccc2)oc2cc(Br)c(O)c(C=O)c12`, for which the inhibition is -2.33% (inactive).

`CCOC(=O)Cc1cc(=O)[nH]c(=O)[nH]1`: the inhibition was 1.01% (inactive).

Take `CC1(C)CC2CC(C)(CN2c2ncnc3ccc(Br)cc23)C1` (stereo unspecified): the inhibition is 6.02% (inactive).

For the compound `COc1cccc(NC(=O)[C@H](Cc2c[nH]c3ccccc23)NC(=O)[C@@H]2Cc3ccccc3CN2)c1`, the inhibition is 10.6% (inactive).

In the case of `COc1ccc(S(=O)(=O)NC(=O)C2(C)CCN2C(=O)c2ccccc2CCc2ccccc2)cc1` (stereo unspecified), the inhibition was 0.28% (inactive).

Take `COc1ccc(-c2nc(CS(=O)CC(=O)NCc3ccccn3)c(C)o2)cc1` (stereo unspecified): the inhibition is 4.79% (inactive).

For the compound `COc1ccc(C2c3c(C)nn(-c4ccccc4)c3NC(=O)N2c2ccccc2)cc1` (stereo unspecified), the inhibition was -0.42% (inactive).

`Cc1cccc(NC(=O)c2ccc(S(=O)(=O)N(C)CC3CCCO3)cc2)c1C` (stereo unspecified): the inhibition is -3.44% (inactive).

`O=C(NC1CCN(Cc2ccccc2)CC1)c1cc(Br)c(Br)[nH]1`: the inhibition was 40% (active).

In the case of `O=C(CCc1ccccc1)Nc1nn[nH]n1`, the inhibition was 2.03% (inactive).

Take `Cc1c(C(=O)Nc2cccc(Cl)c2)cn2c(nc3ccccc32)c1C#N`: the inhibition was -0.2% (inactive).

In the case of `CCCCn1c(=S)[nH]c2ncccc2c1=O`, the inhibition was 0.66% (inactive).

In the case of `COc1ccc(NC(=O)CSc2nnc(C3CC3)n2C)cc1S(=O)(=O)N1CCCCC1`, the inhibition is -1.4% (inactive).

In the case of `COc1ccc(C(C(=O)NC2CCCCC2)N(C(=O)Cc2c[nH]c3ccccc23)c2ccccc2)cc1OC` (stereo unspecified), the inhibition was -0.54% (inactive).

As for `COc1cc2c(cc1OC)C(C)N(S(=O)(=O)c1cnc(Cl)c(Cl)c1)CC2` (stereo unspecified), the inhibition is -4.46% (inactive).

For the compound `Cc1ccc(CSCC(=O)N(C)CC(=O)Nc2ccc(C)cc2)cc1`, the inhibition was -2.58% (inactive).

In the case of `O=C1CCC(=O)N1CCOP1(=O)COc2ccccc2OC1`, the inhibition was 3.44% (inactive).

As for `CC1CCCCC1NC(=O)c1cn(C)c2ccc(S(=O)(=O)N3CCOCC3)cc2c1=O` (stereo unspecified), the inhibition was -7.99% (inactive).

As to `CCOC(=O)CSc1nc(N2CCOCC2)c2c(c1C#N)CC(C(C)C)OC2` (stereo unspecified), the inhibition is 0.67% (inactive).

Take `CC(=O)Nc1ccc2nc(NC(=O)CS(=O)(=O)c3ccc(F)cc3)sc2c1`: the inhibition is 1.63% (inactive).

For the compound `Cc1ccc(-c2ccnc3nc(Sc4ncc(C(F)(F)F)cc4Cl)nn23)cc1`, the inhibition is 25.2% (inactive).

On to `CC(Sc1nnc(-c2ccccc2F)n1C1CC1)C(N)=O` (stereo unspecified), for which the inhibition was -0.8% (inactive).
